The results in this text go back to PubChem BioAssay (NCATS).

Records with an inconclusive call do not appear. Calls of active or inactive are those of the source. Unless noted, calls come from the whole dose curve; as a rule, active = well fitted curve in the direction sought with a large enough effect; inconclusive = small, poorly fitted or top-dose-only effect, or another doubt; inactive = no such curve, though single readings can be large; an effect the other way counts as inactive or inconclusive. Where only a bound is given, the exact number is not on record here.

In assay [1] the target is Lysosomal acid glucosylceramidase (Homo sapiens) (UniProt P04062). As to the kind of experiment: Glucocerebrosidase-p2 (AID 348; in the data active = potency below about 10 µM; note: potency is the fitted concentration of half-maximal effect). The conditions noted are these: purified GBA, blue fluorogenic substrate, 40 min. In outline: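 Compounds titrated from 0.6 nM upwards against 0.2 nM enzyme in pH 5.9 citric acid/KH2PO4, taurocholate, tween-20; blue fluorogenic substrate 80 uM, 40 min room temperature, stopped and read Ex 365/Em 440 for AC50.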
Sequence of Lysosomal acid glucosylceramidase (Homo sapiens) (P04062 whole entry, looked up): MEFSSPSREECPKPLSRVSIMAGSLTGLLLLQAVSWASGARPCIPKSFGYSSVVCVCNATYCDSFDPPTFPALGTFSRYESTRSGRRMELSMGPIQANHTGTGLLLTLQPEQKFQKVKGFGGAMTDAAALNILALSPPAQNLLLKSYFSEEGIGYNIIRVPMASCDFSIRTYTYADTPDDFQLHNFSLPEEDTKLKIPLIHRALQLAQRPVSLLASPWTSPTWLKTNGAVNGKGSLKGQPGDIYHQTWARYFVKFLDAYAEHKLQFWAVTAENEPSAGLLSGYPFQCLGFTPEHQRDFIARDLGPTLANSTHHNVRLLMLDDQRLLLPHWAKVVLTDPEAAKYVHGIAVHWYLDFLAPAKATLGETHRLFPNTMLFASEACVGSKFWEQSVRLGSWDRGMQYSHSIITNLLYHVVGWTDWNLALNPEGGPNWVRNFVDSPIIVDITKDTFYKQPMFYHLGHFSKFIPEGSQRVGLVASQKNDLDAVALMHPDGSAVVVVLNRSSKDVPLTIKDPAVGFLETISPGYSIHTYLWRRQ

For assay [2], the target named is Cytochrome P450 1A2 (Homo sapiens) (UniProt P05177). Briefly: p450-cyp1a2 (AID 410; calls by dose curve; note: potency is the fitted concentration of half-maximal effect). As to conditions: recombinant CYP1A2, luciferin-ME demethylation, luminescence; series mostly up to 57 µM. The procedure, abridged: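 Human CYP1A2 (20nM) demethylated Luciferin-ME at its Km (100uM) in 100mM KPO4. After 10 min compound preincubation, NADPH regeneration ran the reaction 60 min at room temperature. Luciferin was read by luminescence, normalized to 57 uM furafylline.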
Sequence of Cytochrome P450 1A2 (Homo sapiens) (P05177 whole entry, looked up): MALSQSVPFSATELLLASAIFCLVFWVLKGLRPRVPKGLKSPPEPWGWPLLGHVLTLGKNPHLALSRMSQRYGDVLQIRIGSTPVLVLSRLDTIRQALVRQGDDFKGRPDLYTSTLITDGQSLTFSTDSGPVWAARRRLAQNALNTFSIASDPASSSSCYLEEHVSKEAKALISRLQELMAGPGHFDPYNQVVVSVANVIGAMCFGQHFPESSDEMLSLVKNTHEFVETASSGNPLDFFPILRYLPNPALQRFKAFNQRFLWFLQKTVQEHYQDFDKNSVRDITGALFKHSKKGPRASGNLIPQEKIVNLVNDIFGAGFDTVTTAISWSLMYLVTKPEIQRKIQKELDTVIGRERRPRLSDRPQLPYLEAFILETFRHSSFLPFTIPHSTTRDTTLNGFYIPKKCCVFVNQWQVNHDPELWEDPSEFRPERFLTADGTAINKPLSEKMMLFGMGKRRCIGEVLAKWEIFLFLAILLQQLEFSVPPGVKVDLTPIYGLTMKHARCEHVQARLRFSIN

Assay [3] is described as follows: NFAT Signaling Pathway (AID 444; active = well fitted curve in either direction with a large enough effect, not every such curve was filed as active;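 note: carbachol stimulus at about its EC50 of 1 µM final; % is set by controls: 0 for no effect and ±100 for the full control effect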). As to conditions: Jurkat NFAT-bla M1, carbachol, beta-lactamase ratio, 5 h; at 7.69 µM (top of the series) unless noted. In outline: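 Jurkat cells with NFAT-driven β-lactamase reporter and co-expressed M1 receptor, stimulated with carbachol (final 1 uM, ~EC50), compound titration, 5 h at 37 °C. CCF4 loaded 1 h at RT; 460/530 nm ratio gave %activity and AC50.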

Assay [4] is described as follows: Stat Signaling Pathway (AID 446; active = well fitted curve in either direction with a large enough effect, not every such curve was filed as active;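 note: ME-180 cervical cancer cells given 40 pM IL-6 alongside compound; SIE-controlled beta-lactamase reporter measured as 460/530 nm FRET emission ratio; % is set by controls: 0 for no effect and ±100 for the full control effect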). As to conditions: ME-180 SIE beta-lactamase reporter, IL-6 stimulated, 5 h; at 7.69 µM (top of the series) unless noted. The procedure, abridged: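 Reporter line: ME-180 cervical carcinoma, SIE-beta-lactamase. Treatment: compound with 40 pM IL-6, 5 hrs, 37 C, in low-serum OPTI-MEM with 10 mM HEPES pH 7.3. Detection: 460/530 nm fluorescence.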

The target in assay [5] is Glucocorticoid receptor (Homo sapiens) (UniProt P04150). As to the kind of experiment: GR-GFP Redistribution (AID 450;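 active = compounds whose dose series gives a full or clear partial fitted curve of increased nuclear translocation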; note: potency is the fitted concentration of half-maximal effect). The conditions noted are these: U2OS GR-GFP nuclear translocation, laser cytometry, 2 h.
Sequence of Glucocorticoid receptor (Homo sapiens) (P04150 whole entry, looked up, the tested form may be a part): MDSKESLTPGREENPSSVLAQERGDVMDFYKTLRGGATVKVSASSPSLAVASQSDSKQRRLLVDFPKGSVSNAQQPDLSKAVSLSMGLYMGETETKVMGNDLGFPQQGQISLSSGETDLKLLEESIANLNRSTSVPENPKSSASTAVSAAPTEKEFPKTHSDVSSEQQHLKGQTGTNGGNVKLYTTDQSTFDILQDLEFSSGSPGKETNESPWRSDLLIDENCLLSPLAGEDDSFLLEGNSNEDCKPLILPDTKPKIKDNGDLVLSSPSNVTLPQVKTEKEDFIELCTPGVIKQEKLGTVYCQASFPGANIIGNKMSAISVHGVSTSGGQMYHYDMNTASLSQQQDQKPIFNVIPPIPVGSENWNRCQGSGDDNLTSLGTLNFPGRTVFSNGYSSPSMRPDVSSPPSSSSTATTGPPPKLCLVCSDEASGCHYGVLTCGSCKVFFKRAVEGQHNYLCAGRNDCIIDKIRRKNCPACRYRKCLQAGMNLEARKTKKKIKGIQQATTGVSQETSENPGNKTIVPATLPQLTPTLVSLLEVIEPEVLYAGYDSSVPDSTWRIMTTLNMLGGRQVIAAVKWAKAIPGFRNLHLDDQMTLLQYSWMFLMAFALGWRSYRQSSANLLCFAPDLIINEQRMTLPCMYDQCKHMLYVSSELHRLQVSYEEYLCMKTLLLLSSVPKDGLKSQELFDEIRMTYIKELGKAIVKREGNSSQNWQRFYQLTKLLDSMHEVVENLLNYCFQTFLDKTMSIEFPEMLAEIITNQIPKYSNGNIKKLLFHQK
Assay [6] has the same target. Briefly: GR-EFC Redistribution (AID 451; calls by dose curve; note: potency is the fitted concentration of half-maximal effect). The conditions noted are these: CHO-K1 GR-EFC translocation, beta-gal luminescence, 2 h. The procedure, abridged: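 CHO-K1 cells expressing nuclear EA and GR-ED fragments of b-gal; compounds titrated up to 46 uM final, 2 h at 37 C. GR nuclear translocation read as complemented b-gal luminescence after 1 h RT detection.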
Assay [7] concerns the target Mitogen-activated protein kinase 10 (Mus musculus) (UniProt Q61831). As to the kind of experiment: JNK3 AlphaScreen Assay (AID 530; active = well fitted curve in either direction with a large enough effect, not every such curve was filed as active;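 note: kinase came from lysate of stimulated human HepG2 cells; signal reports phosphorylation of biotinylated GST-cJun 1-79 at Ser73 with 10 µM ATP; % is set by controls: 0 for no effect and ±100 for the full control effect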). The conditions noted are these: JNK3 lysate, c-Jun phosphorylation; series mostly up to 57.1 µM. In outline:
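qHTS format: compounds tested as titrations against IL-1beta/TNF-alpha-activated HepG2 lysate JNK3 with biotin-GST-cJun substrate and 10 uM ATP at room temperature. Loss of anti-phospho-cJun AlphaScreen signal indicates inhibition.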
(In general: Alpha assays give light when donor and acceptor beads are brought close together.)

For assay [8], the target named is 3',5'-cyclic-AMP phosphodiesterase 4B (Homo sapiens) (UniProt Q07343). As to the kind of experiment: qHTS Assay for Inhibitors of PDE-IV (AID 607; active = well fitted activation curve with a large enough effect in the main read-out, with a control signal flat, not every such curve was filed as active; note: % of control where 0% means no effect). The conditions noted are these: HEK293 ACTOne CNG channel cells, membrane potential fluorescence; series mostly up to 22.9 µM. In outline:
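Cell-based read-out of cAMP via a modified cyclic nucleotide-gated channel and membrane potential dye (535/590 nm) in HEK293 cells expressing PDE4 endogenously. Compounds tested up to 22.9 uM final; 100 uM RO 20-1724 reference.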
(In general: qHTS replaces the single test concentration by a dilution series.)

In assay [9] the target is Cytochrome P450 3A4 (Homo sapiens) (UniProt P08684). As to the kind of experiment: qHTS Assay for Activators of Cytochrome P450 3A4 (AID 885). Note: nearly all actives have a fitted effect of over 65% in size. As to conditions: recombinant CYP3A4, Luciferin-PPXE luminescence, 60 min; series mostly up to 57.1 µM. In outline:
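Signal was normalized against complete inhibition by 57 uM ketoconazole. The reaction used 20nM CYP3A4 with 25uM Luciferin-PPXE, 10-min compound preincubation and a 60-min NADPH-supported step at RT.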

Assay [10] is described as follows: qHTS Assay for Lipid Storage Modulators (AID 1519; calls by dose curve). The conditions noted are these: Drosophila S3 cells, BODIPY lipid droplet/cell ratio, laser cytometry, cells loaded with oleic acid; for activity change, negative = inhibition: at 57.5 µM (top of the series). In outline: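 Cells seeded at 5,000 per well were treated with compounds over a concentration series and loaded with oleic acid (400 uM, as added). Lipid droplet fluorescence (488 nm excitation, 500-530 nm channel) was read by laser-scanning cytometry and normalized to 20 uM Triacsin C.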

The target in assay [11] is Dual specificity protein kinase CLK4 (Homo sapiens) (UniProt Q9HAZ1). As to the kind of experiment: qHTS Assay for Inhibitors of CDC-like Kinase 4 (Kinase-Glo Assay) (AID 1770). Note: nearly all actives have a fitted effect of over 65% in size. Note: potency is the fitted concentration of half-maximal effect. As to conditions: recombinant Clk4, Kinase-Glo ATP depletion luminescence; series mostly up to 66.7 µM. The procedure, abridged:
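Readout: Kinase-Glo luminescence from ATP left after a 4.5 h room-temperature reaction of 25 nM Clk4 with 100 uM RS peptide and 1 uM ATP (final). Buffer: 25 mM Tris pH 7.5, 10 mM MgCl2.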

Assay [12] shares this target. As to the kind of experiment: qHTS Assay for Inhibitors of CDC-like Kinase 4 (ADP-Glo Assay) (AID 1771). Note: nearly all actives have a fitted effect of over 70% in size. Note: potency is the fitted concentration of half-maximal effect. As to conditions: recombinant CLK4, ADP-Glo luminescence; series mostly up to 80 µM. In outline: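 Clk4 (25 nM) was incubated 1 hr at room temperature with 100 uM RS repeat peptide and 1 uM ATP in buffer with 2 mM MgCl2, 0.5 mM EGTA, 2.5 mM DTT. ADP formed was quantified by ADP-Glo luminescence.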

The target of assay [13] is Ubiquitin carboxyl-terminal hydrolase 1 (Homo sapiens) (UniProt O94782). Briefly: Inhibitors of USP1/UAF1: Pilot qHTS (AID 504865).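 Note: rhodamine fluorescence freed from ubiquitin-rhodamine substrate followed over time; top concentration of the series differs between compounds; % is set by controls: 0 for no effect and ±100 for the full control effect; nearly all actives have a fitted effect of over 35% in size.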 As to conditions: purified USP1/UAF1, Ub-rhodamine cleavage fluorescence; series mostly up to 54.9 µM. The procedure, abridged: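 1nM USP1/UAF1 + cpd, 15 min RT; start w/ Ub-Rho 150nM final; kinetic FL 480/540 nm, 6 reads q60 s. Buffer 50mM HEPES pH 7.8, 0.5mM EDTA, 1mM TCEP, 0.01% Tween-20, 0.1 mg/ml BSA.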
Sequence of Ubiquitin carboxyl-terminal hydrolase 1 (Homo sapiens) (O94782 whole entry, looked up): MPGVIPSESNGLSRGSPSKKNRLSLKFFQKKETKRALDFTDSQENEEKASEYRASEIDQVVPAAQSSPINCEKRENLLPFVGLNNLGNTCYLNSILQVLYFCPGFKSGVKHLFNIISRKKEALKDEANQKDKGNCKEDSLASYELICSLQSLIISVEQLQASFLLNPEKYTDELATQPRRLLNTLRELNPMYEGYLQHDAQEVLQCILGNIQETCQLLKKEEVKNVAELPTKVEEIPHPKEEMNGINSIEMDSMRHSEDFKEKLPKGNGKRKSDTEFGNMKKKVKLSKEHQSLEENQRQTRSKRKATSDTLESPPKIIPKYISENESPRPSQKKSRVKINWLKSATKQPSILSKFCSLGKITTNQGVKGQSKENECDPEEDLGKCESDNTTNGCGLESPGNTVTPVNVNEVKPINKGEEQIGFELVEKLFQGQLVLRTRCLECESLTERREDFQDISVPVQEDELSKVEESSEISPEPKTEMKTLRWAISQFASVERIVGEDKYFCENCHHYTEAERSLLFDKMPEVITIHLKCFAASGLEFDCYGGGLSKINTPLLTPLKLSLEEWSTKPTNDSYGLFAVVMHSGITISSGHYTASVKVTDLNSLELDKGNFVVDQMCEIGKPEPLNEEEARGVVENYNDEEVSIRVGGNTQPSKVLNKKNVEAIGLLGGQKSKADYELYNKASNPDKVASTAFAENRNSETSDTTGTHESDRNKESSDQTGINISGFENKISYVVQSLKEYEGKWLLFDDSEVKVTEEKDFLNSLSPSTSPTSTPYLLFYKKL

The target of assay [14] is Dual specificity protein kinase CLK4 (Homo sapiens) (UniProt Q9HAZ1). Briefly: qHTS Assay for Inhibitors of CDC-like Kinase 4 (ADP-FP Assay) (AID 1795). Note: % is set by controls: 0 for no effect and ±100 for the full control effect; nearly all actives have a fitted effect of over 60% in size. The conditions noted are these: Transcreener ADP fluorescence polarization; series mostly up to 50 µM. The procedure, abridged: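 FP readout: Orange Transcreener ADP2 tracer (4 nM) plus ADP antibody, read after 30 min at room temperature. Kinase step: 6.25 nM Clk4, 100 uM RS peptide, 1 uM ATP, pH 7.5, 1 h.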
Sequence of Dual specificity protein kinase CLK4 (Homo sapiens) (Q9HAZ1 whole entry, looked up): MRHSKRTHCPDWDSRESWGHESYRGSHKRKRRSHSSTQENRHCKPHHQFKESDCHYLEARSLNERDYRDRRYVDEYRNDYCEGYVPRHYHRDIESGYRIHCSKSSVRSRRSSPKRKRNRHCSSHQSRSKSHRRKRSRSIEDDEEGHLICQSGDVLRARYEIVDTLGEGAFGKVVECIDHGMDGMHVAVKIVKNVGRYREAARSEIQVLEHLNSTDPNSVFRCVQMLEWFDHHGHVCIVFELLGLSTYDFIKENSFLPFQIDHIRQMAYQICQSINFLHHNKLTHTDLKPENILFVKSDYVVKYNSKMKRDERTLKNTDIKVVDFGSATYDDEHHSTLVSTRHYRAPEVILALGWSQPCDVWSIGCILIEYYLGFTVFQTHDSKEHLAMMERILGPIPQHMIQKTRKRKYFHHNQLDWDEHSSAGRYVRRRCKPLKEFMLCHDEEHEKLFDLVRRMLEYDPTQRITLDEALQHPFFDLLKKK

Assay [15] in a line: AP1 Signaling Pathway (AID 357; active = well fitted curve in either direction with a large enough effect, not every such curve was filed as active;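 note: ME-180 reporter cells stimulated with EGF at its EC50 level; % is set by controls: 0 for no effect and ±100 for the full control effect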). As to conditions: ME-180 (cervical carcinoma) AP-1-bla reporter, EGF-induced, beta-lactamase ratio, 5 h; at 7.69 µM (top of the series) unless noted. The procedure, abridged:
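Titration-series screen for positive or negative modulators of EC50 EGF-induced signaling in ME-180 cells carrying an AP-1-driven beta-lactamase reporter. After 5 hours at 37 degrees Celsius, CCF4 460nm/530nm emission ratio gave %Activity; AC50 values derived.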

The mark [16] stands for this setting: measured here: cell count channel max response.
Where [17] appears, read: measured here: lipid channel max response.

Sequence of 3',5'-cyclic-AMP phosphodiesterase 4B (Homo sapiens) (Q07343 whole entry, looked up): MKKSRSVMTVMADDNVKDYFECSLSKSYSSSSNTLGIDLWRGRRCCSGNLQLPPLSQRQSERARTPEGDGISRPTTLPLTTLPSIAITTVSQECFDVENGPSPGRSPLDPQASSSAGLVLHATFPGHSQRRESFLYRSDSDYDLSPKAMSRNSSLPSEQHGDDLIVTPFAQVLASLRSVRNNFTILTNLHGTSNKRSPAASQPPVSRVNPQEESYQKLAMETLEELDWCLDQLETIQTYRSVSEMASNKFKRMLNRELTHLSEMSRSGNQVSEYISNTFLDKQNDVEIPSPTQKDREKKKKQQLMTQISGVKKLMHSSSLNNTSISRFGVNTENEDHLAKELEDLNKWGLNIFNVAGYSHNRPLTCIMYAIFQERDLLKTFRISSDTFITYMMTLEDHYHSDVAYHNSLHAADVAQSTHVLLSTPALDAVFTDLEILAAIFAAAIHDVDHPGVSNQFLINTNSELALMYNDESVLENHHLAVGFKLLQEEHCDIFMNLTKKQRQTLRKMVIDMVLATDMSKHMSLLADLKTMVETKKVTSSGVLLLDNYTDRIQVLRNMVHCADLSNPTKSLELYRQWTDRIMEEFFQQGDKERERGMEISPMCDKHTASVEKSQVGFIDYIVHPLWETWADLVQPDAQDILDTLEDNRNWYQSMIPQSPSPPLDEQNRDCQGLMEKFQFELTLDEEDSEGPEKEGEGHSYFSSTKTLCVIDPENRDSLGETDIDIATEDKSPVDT
Sequence of Cytochrome P450 3A4 (Homo sapiens) (P08684 whole entry, looked up): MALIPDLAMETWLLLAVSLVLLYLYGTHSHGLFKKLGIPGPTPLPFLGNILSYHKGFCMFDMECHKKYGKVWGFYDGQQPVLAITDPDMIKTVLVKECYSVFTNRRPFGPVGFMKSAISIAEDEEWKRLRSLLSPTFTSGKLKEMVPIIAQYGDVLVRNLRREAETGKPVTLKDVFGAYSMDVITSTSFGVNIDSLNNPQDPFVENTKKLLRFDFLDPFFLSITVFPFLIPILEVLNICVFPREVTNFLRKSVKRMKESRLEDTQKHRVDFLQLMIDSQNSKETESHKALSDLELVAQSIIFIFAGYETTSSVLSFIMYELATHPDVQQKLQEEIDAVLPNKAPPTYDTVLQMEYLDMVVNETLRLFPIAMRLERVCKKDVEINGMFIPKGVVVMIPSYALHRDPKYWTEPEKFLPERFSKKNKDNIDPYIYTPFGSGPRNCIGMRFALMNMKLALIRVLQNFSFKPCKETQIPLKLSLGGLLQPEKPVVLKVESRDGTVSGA

On to `Cc1ccccc1-c1ccc2ncnc(N3CCNCC3)c2c1`, for which the Potency in [1] is > 11.4 µM (inactive); in assay [2], 3.16 µM (active); in assay [5], > 46 µM (inactive); in assay [6] it was > 46 µM (inactive); in assay [11], 20 µM (active); in assay [12] it was 31.6 µM (active). The activity change, negative = inhibition in assay [3] is -1.24% (inactive); in assay [10] it was 6.61% (inactive). For the same molecule, the activity, negative = inhibition in [4] was 9.45% (inactive). In addition, the Potency entry in assay [7], in assay [8], in assay [9] and in assay [13] was “inactive” in each case. In addition, the max response in assay [10] (setting [16]) was determined as 4.98%; in assay [10] (setting [17]), 8.2%.

As to `COCCn1c(=O)c(-c2ccc(Cl)cc2)nc2cnc(N3CCNCC3)nc21`, the results for the Potency in assay [1], in assay [5] and in [6] were > 11.4 µM (inactive), > 9.22 µM (inactive) and > 46 µM (inactive), respectively. In addition, the Potency result in assay [7], in assay [8], in assay [11], in assay [12] and in [13] was “inactive” throughout. Moreover, the activity change, negative = inhibition in [10] is 5.4% (inactive). The max response in assay [10] (setting [16]) worked out at 20.2%; in [10] (setting [17]) it was 21.3%.

For the molecule `COc1cccc(Cn2c(=O)c(-c3ccc(F)cc3)nc3cnc(N4CCNCC4)nc32)c1`, the Potency was > 11.4 µM (inactive) in [1], > 9.22 µM (inactive) in [5] and > 46 µM (inactive) in [6]. The Potency result in assay [8], in [9], in [11], in assay [12] and in assay [14] was “inactive” throughout. The activity change, negative = inhibition in assay [10] is -5.11% (inactive). The max response came to 2.95% in assay [10] (setting [16]) and 0.893% in assay [10] (setting [17]).

`N#Cc1cccc(-c2ccc3ncnc(NCCN4CCOCC4)c3c2)c1`: the Potency in [1] is > 11.4 µM (inactive); in assay [5], > 46 µM (inactive); in assay [6], > 46 µM (inactive); in [11], 12.6 µM (active); in assay [12], 8.91 µM (active). For the same molecule, the activity change, negative = inhibition in [15] is 1.43% (inactive); in assay [3], 19.4% (inactive); in [10], 4.75% (inactive). Besides, the Potency result in assay [7], in [8] and in [13] was “inactive” each time. Also, the max response turned out to be 5.88% in [10] (setting [16]) and 7.51% in assay [10] (setting [17]).
